Activity calls are given as the source filed them. The calls were made as follows: active = hit-call score of the fitted dose curve at least 0.9, where 1 is the maximum; inactive = score below 0.9.

Holding throughout (settings): mRNA level, 48 h; actives raise or lower the signal
Read-out in assay [1]: Interleukin 6 (IL6), IL6 (gene 3569)
The assay is described as follows: LTEA_HepaRG_IL6: Life Technologies and Expression Analysis (LTEA) Assay for Interleukin 6 (IL6) using HepaRG (AID 2283509). The procedure, abridged:
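Differentiated human HepaRG cells, plated 48 h then switched to serum-free induction medium, were exposed in duplicate for 48 h to eight half-log concentrations up to 100 uM in 0.5% DMSO. IL6 mRNA measured by qRT-PCR, normalized to ACTB/GAPDH/POLR2A.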

Read-out in assay [2]: Interleukin 6 Receptor (IL6R), IL6R (gene 3570)
The assay is described as follows: LTEA_HepaRG_IL6R: Life Technologies and Expression Analysis (LTEA) Assay for Interleukin 6 Receptor (IL6R) using HepaRG (AID 2283510).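 As to AC50: TaqMan qRT-PCR signal normalized to ACTB GAPDH and POLR2A housekeeping genes.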 The procedure, abridged: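 Readout is IL6R transcript level by TaqMan qRT-PCR, normalized to three housekeeping genes and fitted bidirectionally against 0.5% DMSO controls. Human HepaRG cells received chemicals for 48 h in serum-free induction medium, highest concentration 100 uM.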

Read-out in assay [3]: Potassium channel subfamily K member 1 (KCNK1), KCNK1 (gene 3775)
The assay is described as follows: LTEA_HepaRG_KCNK1: Life Technologies and Expression Analysis (LTEA) Assay for Potassium channel subfamily K member 1 (KCNK1) using HepaRG (AID 2283511). The essentials: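 Differentiated human HepaRG cells in serum-free induction medium were exposed in duplicate for 48 h to 8 half-log concentrations up to 100 uM in 0.5% DMSO. KCNK1 mRNA was measured by TaqMan qRT-PCR, normalized to ACTB, GAPDH and POLR2A, and fitted bidirectionally versus DMSO.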

Read-out in assay [4]: Keratin 19 (KRT19), KRT19 (gene 3880)
Briefly: LTEA_HepaRG_KRT19: Life Technologies and Expression Analysis (LTEA) Assay for Keratin 19 (KRT19) using HepaRG (AID 2283512). The essentials: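 Gene-expression endpoint in the human liver line HepaRG after 48 h exposure to up to 100 uM test chemical with 0.5% DMSO vehicle; KRT19 mRNA by qRT-PCR, analyzed bidirectionally versus DMSO.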

Read-out in assay [5]: JUN Transcription Factor, JUN (gene 3725)
Briefly: LTEA_HepaRG_JUN: Life Technologies and Expression Analysis (LTEA) Assay for JUN Transcription Factor using HepaRG (AID 2283513). The procedure, abridged:
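Cells plated 48 h, medium switched to serum-free induction medium, then dosed 48 h (100 uM top, half-log dilutions, 0.5% DMSO). RNA isolated; JUN measured by qRT-PCR against three housekeeping genes; gain or loss fitted relative to DMSO.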

Read-out in assay [6]: Lipase C (LIPC), LIPC (gene 3990)
The assay is described as follows: LTEA_HepaRG_LIPC: Life Technologies and Expression Analysis (LTEA) Assay for Lipase C (LIPC) using HepaRG (AID 2283514). The essentials:
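Differentiated human HepaRG cells in serum-free induction medium were exposed in duplicate for 48 h to eight concentrations (top 100 uM, half-log steps, 0.5% DMSO). LIPC mRNA was quantified by TaqMan qRT-PCR, normalized to ACTB, GAPDH and POLR2A, with bidirectional fitting versus DMSO.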

Read-out in assay [7]: Lipoprotein lipase (LPL), LPL (gene 4023)
Briefly: LTEA_HepaRG_LPL: Life Technologies and Expression Analysis (LTEA) Assay for Lipoprotein lipase (LPL) using HepaRG (AID 2283515). The essentials:
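Differentiated human HepaRG cells in serum-free induction medium were exposed in duplicate for 48 h to eight half-log concentrations (top 100 uM) in 0.5% DMSO. LPL mRNA was quantified by TaqMan qRT-PCR, normalized to ACTB, GAPDH and POLR2A.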

Read-out in assay [8]: MicroRNA 122 (MIR122), gene 406906
The assay is described as follows: LTEA_HepaRG_MIR122: Life Technologies and Expression Analysis (LTEA) Assay for MicroRNA 122 (MIR122) using HepaRG (AID 2283516). Also: the transcript read is the microRNA miR-122. The procedure, abridged: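 HepaRG plated 48 h, switched to serum-free induction medium, then treated in duplicate for 48 h (100 uM top, half-log steps, 0.5% DMSO vehicle). RNA isolated, qRT-PCR performed, concentration-response fitted both directions relative to DMSO.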

Read-out in assay [9]: matrix metalloproteinase-10 (MMP10), MMP10 (gene 4319)
Briefly: LTEA_HepaRG_MMP10: Life Technologies and Expression Analysis (LTEA) Assay for matrix metalloproteinase-10 (MMP10) using HepaRG (AID 2283517). The procedure, abridged: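 HepaRG, collagen I, ~100,000 cells/well; serum-free induction medium; 48 h exposure, duplicate, 8-pt half-log to 100 uM, 0.5% DMSO. Readout: TaqMan qRT-PCR, normalized to ACTB/GAPDH/POLR2A; bidirectional fit vs DMSO.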

Read-out in another assay: MYC, MYC (gene 4609)
Briefly: LTEA_HepaRG_MYC: Life Technologies and Expression Analysis (LTEA) Assay for MYC using HepaRG (AID 2283518). The essentials:
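Cells are thawed, plated and cultured 48 h, then treated for 48 h with test chemicals (eight half-log concentrations from 100 uM, 0.5% DMSO vehicle). RNA is isolated and MYC expression quantified by qRT-PCR against three housekeeping genes.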

Read-out in assay [10]: matrix metalloproteinase-3 (MMP3), MMP3 (gene 4314)
Briefly: LTEA_HepaRG_MMP3: Life Technologies and Expression Analysis (LTEA) Assay for matrix metalloproteinase-3 (MMP3) using HepaRG (AID 2283519). The essentials:
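Differentiated human HepaRG cells, plated 48 h on collagen I, were exposed in duplicate for 48 h in serum-free induction medium to eight half-log concentrations up to 100 uM in 0.5% DMSO. MMP3 mRNA was quantified by TaqMan qRT-PCR, normalised to ACTB, GAPDH and POLR2A.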

Read-out in assay [11]: Paternally Expressed 10 (PEG10), PEG10 (gene 23089)
Briefly: LTEA_HepaRG_PEG10: Life Technologies and Expression Analysis (LTEA) Assay for Paternally Expressed 10 (PEG10) using HepaRG (AID 2283520). The essentials:
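HepaRG, 48 h post-plating → serum-free induction medium → 48 h chemical exposure (duplicate, 8-pt, max 100 uM, half-log, 0.5% DMSO) → lysis in RLT → TaqMan qRT-PCR for PEG10, ACTB/GAPDH/POLR2A normalisation.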

Read-out in assay [12]: Nuclear factor NF-kappa-B p105 subunit (Homo sapiens) (UniProt P19838)
Briefly: LTEA_HepaRG_NFKB1: Life Technologies and Expression Analysis (LTEA) Assay for Nuclear Factor Kappa B Subunit 1 (NFKB1) using HepaRG (AID 2283521).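 Also: TaqMan qRT-PCR transcript normalised to ACTB GAPDH and POLR2A housekeeping genes.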 The essentials: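 Human HepaRG cells receive eight half-log concentrations, highest 100 uM, for 48 h. NFKB1 expression is then quantified by qRT-PCR and analysed for up- or down-regulation relative to 0.5% DMSO vehicle.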

Read-out in assay [13]: Protein phosphatase 2A (PPP2R4), PTPA (gene 5524)
Briefly: LTEA_HepaRG_PPP2R4: Life Technologies and Expression Analysis (LTEA) Assay for Protein phosphatase 2A (PPP2R4) using HepaRG (AID 2283522). The essentials:
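Readout is PPP2R4 transcript level by microfluidic qRT-PCR after 48 h chemical treatment of human HepaRG liver cells. Concentrations spanned 100 uM downward in half-log steps; gain or loss of signal was fitted relative to DMSO.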

Read-out in assay [14]: Phosphatase and tensin (PTEN), PTEN (gene 5728)
The assay is described as follows: LTEA_HepaRG_PTEN: Life Technologies and Expression Analysis (LTEA) Assay for Phosphatase and tensin (PTEN) using HepaRG (AID 2283523). The essentials:
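Differentiated human HepaRG cells, plated 48 h then switched to serum-free induction medium, were exposed in duplicate for 48 h to eight half-log concentrations up to 100 uM in 0.5% DMSO. PTEN mRNA measured by TaqMan qRT-PCR, normalized to ACTB/GAPDH/POLR2A, bidirectional fit versus DMSO.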

Read-out in assay [15]: solute carrier (SLC22A1), SLC22A1 (gene 6580)
Briefly: LTEA_HepaRG_SLC22A1: Life Technologies and Expression Analysis (LTEA) Assay for solute carrier (SLC22A1) using HepaRG (AID 2283524). The essentials:
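Human HepaRG cells were plated 48 h, switched to serum-free induction medium, then exposed in duplicate for 48 h to 8-point half-log series from 100 uM in 0.5% DMSO. SLC22A1 mRNA measured by qRT-PCR, normalized to ACTB/GAPDH/POLR2A, fitted bidirectionally versus DMSO.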

Read-out in assay [16]: Pyruvate Dehydrogenase Kinase 4 (PDK4), PDK4 (gene 5166)
Briefly: LTEA_HepaRG_PDK4: Life Technologies and Expression Analysis (LTEA) Assay for Pyruvate Dehydrogenase Kinase 4 (PDK4) using HepaRG (AID 2283525). The essentials: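 Differentiated human HepaRG cells, pre-cultured 48 h, were exposed in duplicate for 48 h in serum-free induction medium to eight half-log concentrations up to 100 uM in 0.5% DMSO. PDK4 mRNA was quantified by qRT-PCR, normalized to ACTB, GAPDH and POLR2A, bidirectional fitting versus DMSO.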

Read-out in assay [17]: NAD(P)H dehydrogenase [quinone] 1 (NQO1), NQO1 (gene 1728)
The assay is described as follows: LTEA_HepaRG_NQO1: Life Technologies and Expression Analysis (LTEA) Assay for NAD(P)H dehydrogenase [quinone] 1 (NQO1) using HepaRG (AID 2283526). The essentials:
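HepaRG, 48 h post-plating → serum-free induction medium → test chemical 48 h (duplicate, 100 uM top, half-log x8, 0.5% DMSO) → RNA isolation → qRT-PCR, ACTB/GAPDH/POLR2A normalization; bidirectional curve fit vs DMSO baseline.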

Read-out in assay [18]: Nuclear factor erythroid 2-related factor 2 (Homo sapiens) (UniProt Q16236)
Briefly: LTEA_HepaRG_NFE2L2: Life Technologies and Expression Analysis (LTEA) Assay for Nuclear factor erythroid 2-related factor 2 (NFE2L2) Transcription Factor using HepaRG (AID 2283527).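 As to outcome: TaqMan qRT-PCR transcript level normalised to ACTB GAPDH and POLR2A housekeeping genes.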 The essentials: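 Differentiated human HepaRG cells in serum-free induction medium were exposed for 48 h to eight concentrations (top 100 uM, half-log dilutions, 0.5% DMSO), in duplicate. NFE2L2 mRNA was quantified by TaqMan qRT-PCR, normalized to ACTB, GAPDH and POLR2A, with bidirectional fitting versus DMSO.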

Read-out in assay [19]: succinate dehydrogenase complex iron sulfur subunit B (SDHB), SDHB (gene 6390)
The assay is described as follows: LTEA_HepaRG_SDHB: Life Technologies and Expression Analysis (LTEA) Assay for succinate dehydrogenase complex iron sulfur subunit B (SDHB) using HepaRG (AID 2283528). The essentials: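 A human HepaRG culture in serum-free induction medium received test chemicals for 48 h over an eight-point range capped at 100 uM. SDHB expression change was quantified by qRT-PCR.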

Sequence of Nuclear factor NF-kappa-B p105 subunit (Homo sapiens) (P19838 whole entry, looked up): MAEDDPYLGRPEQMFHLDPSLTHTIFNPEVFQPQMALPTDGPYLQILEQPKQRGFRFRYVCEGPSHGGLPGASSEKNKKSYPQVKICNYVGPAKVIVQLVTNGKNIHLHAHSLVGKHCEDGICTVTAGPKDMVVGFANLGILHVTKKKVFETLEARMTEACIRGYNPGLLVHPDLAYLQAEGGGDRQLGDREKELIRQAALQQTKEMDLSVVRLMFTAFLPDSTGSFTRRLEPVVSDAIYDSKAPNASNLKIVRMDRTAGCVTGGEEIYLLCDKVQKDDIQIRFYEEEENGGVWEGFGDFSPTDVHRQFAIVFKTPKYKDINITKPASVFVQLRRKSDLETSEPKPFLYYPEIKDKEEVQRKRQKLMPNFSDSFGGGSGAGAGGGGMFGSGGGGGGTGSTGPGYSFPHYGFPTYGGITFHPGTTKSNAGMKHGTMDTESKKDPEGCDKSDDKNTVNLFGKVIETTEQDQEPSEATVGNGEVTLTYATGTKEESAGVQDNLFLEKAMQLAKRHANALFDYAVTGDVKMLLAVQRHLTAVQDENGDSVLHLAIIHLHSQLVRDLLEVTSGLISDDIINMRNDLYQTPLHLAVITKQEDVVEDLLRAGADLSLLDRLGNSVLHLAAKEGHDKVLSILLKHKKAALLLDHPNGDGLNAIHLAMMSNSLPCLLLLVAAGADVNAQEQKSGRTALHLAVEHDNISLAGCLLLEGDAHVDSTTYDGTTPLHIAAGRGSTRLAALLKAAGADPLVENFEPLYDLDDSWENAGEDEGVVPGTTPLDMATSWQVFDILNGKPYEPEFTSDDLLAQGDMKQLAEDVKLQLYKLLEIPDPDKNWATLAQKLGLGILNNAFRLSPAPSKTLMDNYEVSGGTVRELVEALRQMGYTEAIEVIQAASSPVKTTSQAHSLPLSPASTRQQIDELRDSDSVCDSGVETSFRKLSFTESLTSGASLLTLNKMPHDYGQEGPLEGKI
Sequence of Nuclear factor erythroid 2-related factor 2 (Homo sapiens) (Q16236 whole entry, looked up): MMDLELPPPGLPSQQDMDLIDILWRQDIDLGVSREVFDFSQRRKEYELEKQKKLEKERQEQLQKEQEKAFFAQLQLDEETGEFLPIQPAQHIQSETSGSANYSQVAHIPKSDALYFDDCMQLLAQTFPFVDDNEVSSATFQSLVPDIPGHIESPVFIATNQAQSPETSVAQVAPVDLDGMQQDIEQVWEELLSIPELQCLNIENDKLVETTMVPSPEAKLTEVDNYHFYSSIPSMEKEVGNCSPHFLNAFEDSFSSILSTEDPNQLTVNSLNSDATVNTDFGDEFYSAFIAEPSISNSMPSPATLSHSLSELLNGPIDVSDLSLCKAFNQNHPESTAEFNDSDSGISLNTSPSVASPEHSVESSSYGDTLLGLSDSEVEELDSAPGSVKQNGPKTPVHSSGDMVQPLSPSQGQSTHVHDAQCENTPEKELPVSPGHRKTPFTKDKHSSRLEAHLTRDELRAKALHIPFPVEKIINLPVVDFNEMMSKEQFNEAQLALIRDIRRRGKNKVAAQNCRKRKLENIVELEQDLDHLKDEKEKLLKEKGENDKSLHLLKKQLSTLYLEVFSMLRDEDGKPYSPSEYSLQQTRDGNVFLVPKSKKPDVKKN

`COCC(C)OCC(C)O` (stereo not drawn): the outcome in assay [1], in assay [2], in [3], in assay [4], in assay [5] and in assay [6] was inactive. For the same compound, the outcome is “inactive” in assay [7]; “inactive” in assay [8]; “inactive” in assay [9]; “inactive” with MYC, MYC (gene 4609); “inactive” in assay [10]; “inactive” in assay [11]. For the same compound, the call in assay [12], in assay [13], in assay [14], in assay [15], in assay [16] and in assay [17] was inactive. The compound was classed as inactive in [18] and in assay [19].

One may read the AC50 as the midpoint of the concentration-response curve, whichever way the signal moves. With `CCCCCCCCCCCCc1ccccc1S(=O)(=O)O`, the concentration at half-maximal activity (AC50) in [1] is 79.6 µM (active); in [2], 83 µM (active); in assay [5], 34.7 µM (active); in assay [6], 72 µM (active); in [7], 11.7 µM (active); in assay [8] it was 80.6 µM (active). The AC50 in [9] was 82.8 µM (active); with MYC, MYC (gene 4609), 37.8 µM (active); in assay [10], 26.9 µM (active); in assay [13] it was 21.2 µM (active); in assay [14] it was 12 µM (active); in assay [15], 93.2 µM (active). In addition, the AC50 in [16] is 10.8 µM (active); in [18], 19.9 µM (active). Besides, the result in assay [3], in assay [4], in assay [11], in [12], in [17] and in assay [19] was inactive.

For the compound `c1ccc2c(c1)Cc1ccccc1-2`, the outcome in assay [1], in assay [2], in assay [3], in assay [4], in assay [5] and in [6] was inactive. For the same compound, the outcome is “inactive” in assay [7]; “inactive” in assay [8]; “inactive” in [9]; “inactive” with MYC, MYC (gene 4609); “inactive” in assay [10]; “inactive” in [11]. The compound was classed as inactive in [12], in [13], in assay [14], in assay [16], in [17] and in [18]. Moreover, in [19], the result was inactive.

As for `COCC(C)O` (stereo not drawn), the result in assay [1], in assay [2], in assay [3], in [4], in [5] and in assay [6] was inactive. For the same compound, the outcome in [7] is “inactive”; in assay [8] it was “inactive”; in [9] it was “inactive”; in the assay with MYC, MYC (gene 4609), “inactive”; in [10], “inactive”; in assay [11], “inactive”. Also, the compound was called inactive in [12], in [13], in assay [14], in [16], in assay [17] and in [18]. The call in assay [19] was inactive.
